# Measurements published in PubChem BioAssay.
# Calls of active or inactive are those of the source.
# What was measured:
# [1] = molecular target: Albumin (Bos taurus) (UniProt P02769); experiment: compounds binding labelled BSA control protein – biochemical, small-molecule microarray, Alexa647 label, 635/667 nm fluorescence, artefact control for SMM control protein annotation, profiling panel (AID 1118); details: BSA-A647 binding, fluorescence 635 nm, higher = more signal;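 also: score merges 667 nm emission intensity and signal-to-noise per printed compound spot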
# Albumin (Bos taurus), sequence (P02769 whole entry, looked up): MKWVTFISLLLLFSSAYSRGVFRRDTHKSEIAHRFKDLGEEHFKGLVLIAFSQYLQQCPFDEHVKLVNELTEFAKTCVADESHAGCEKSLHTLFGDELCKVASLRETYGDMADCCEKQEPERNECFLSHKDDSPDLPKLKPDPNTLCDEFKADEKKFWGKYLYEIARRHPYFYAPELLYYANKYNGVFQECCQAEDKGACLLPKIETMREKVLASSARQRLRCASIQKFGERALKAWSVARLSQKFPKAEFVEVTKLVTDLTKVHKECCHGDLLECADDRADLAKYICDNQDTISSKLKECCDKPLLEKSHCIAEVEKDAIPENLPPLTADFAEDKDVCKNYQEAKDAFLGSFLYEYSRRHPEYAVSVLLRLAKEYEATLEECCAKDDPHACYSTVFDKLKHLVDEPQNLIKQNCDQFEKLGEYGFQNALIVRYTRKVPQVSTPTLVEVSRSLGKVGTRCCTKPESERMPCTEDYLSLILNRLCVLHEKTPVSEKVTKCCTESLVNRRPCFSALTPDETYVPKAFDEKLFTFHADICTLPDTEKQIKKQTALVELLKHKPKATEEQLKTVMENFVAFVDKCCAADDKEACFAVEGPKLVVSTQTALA
# [2] = probe aXIP binding to arrayed compounds – biochemical, NeuroSMM set, 635/667 nm fluorescence, primary screen (AID 1119); details: small-molecule microarray, higher = more signal, called active from +8 up or from −8 down;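 also: probe is the protein aXip251-270 applied at 1 µg/mL to compound-printed slides; binding of probe to printed compounds measured as 667 nm fluorescence plus signal to noise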
# [3] = probe aNOTCH3 binding on compound microarray – biochemical, small-molecule microarray, 635/667 nm fluorescence, primary screen (AID 1120); details: higher = more signal;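 also: probe is a biotin-tagged antibody raised against NOTCH3 rather than NOTCH3 protein; score merges spot fluorescence near 667 nm with spot signal to noise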
# [4] = probe aNOTCH2 binding on compound microarray – biochemical, small-molecule microarray, 635/667 nm fluorescence, primary screen (AID 1121); details: higher = more signal;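 also: score merges feature fluorescence read at 667 nm with its signal to noise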
# [5] = molecular target: Carbonic anhydrase 2 (Homo sapiens) (UniProt P00918); experiment: compounds binding carbonic anhydrase 2 – biochemical, small-molecule microarray, Alexa647-labelled CAII, profiling panel (AID 1122); details: CAII-A647 binding fluorescence, higher = more signal
# [6] = COS7 lysate on small-molecule microarray, probe aHis, 635 nm (AID 1123); details: COS7 cell lysate, fluorescence, higher = more signal;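 also: z-score combines 667nm fluorescence intensity with signal-to-noise per printed compound spot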
# [7] = probe aLAP1 signal on lysate-treated microarray – cell lysate, small-molecule microarray, COS7 lysate, primary screen (AID 1124); details: probe aLAP1, fluorescence, higher = more signal;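 also: lysate comes from COS7 cells expressing LAP1 and is applied at 0.3 µg/mL; score merges spot fluorescence near 667 nm with signal-to-noise over triplicate slides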
# [8] = test system: Sam68 (KHDRBS1); experiment: compounds binding KHDRBS1 protein – biochemical, small-molecule microarray, 635 nm fluorescence, primary screen (AID 1125); details: higher = more signal;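 also: score merges 667 nm channel intensity with signal to noise over triplicate slides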
# [9] = test system: Chordin-like protein 2 (CHRDL2); experiment: compounds binding chordin-like 2 – biochemical, small-molecule microarray, 635 nm fluorescence, primary screen (AID 1126); details: fluorescence 635 nm, higher = more signal;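 also: printed compound slides probed with Chrdl2 protein at 4 µg/mL for 1 h at 4 C; score merges 667 nm emission intensity with signal to noise over three replicate slides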
# [10] = molecular target: Concanavalin-A (Canavalia ensiformis) (UniProt P02866); experiment: compounds binding concanavalin A lectin – biochemical, small-molecule microarray, Alexa647 label, 635 nm, artefact control for SMM control protein annotation, primary screen (AID 1127); details: ConA-A647 binding fluorescence, higher = more signal;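 also: z combines 667 nm emission intensity with signal-to-noise across three replicate slides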
# Concanavalin-A (Canavalia ensiformis), sequence (P02866 whole entry, looked up): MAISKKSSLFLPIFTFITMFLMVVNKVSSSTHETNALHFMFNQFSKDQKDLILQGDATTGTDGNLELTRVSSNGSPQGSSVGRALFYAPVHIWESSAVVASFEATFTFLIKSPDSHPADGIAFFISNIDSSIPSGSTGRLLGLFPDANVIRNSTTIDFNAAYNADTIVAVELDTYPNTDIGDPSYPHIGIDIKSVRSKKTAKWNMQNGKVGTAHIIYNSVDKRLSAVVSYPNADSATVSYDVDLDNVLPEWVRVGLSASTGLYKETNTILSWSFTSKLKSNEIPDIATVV
Structure (SMILES),composite z-score [1],composite Z-score [2],composite z-score [3],composite z-score [4],composite z-score [5],composite z-score [6],composite z-score [7],composite z-score [8],composite z-score [9],composite z-score [10]
C=C(COC)C(=O)CC[C@@H](OC(=O)c1ccccc1-c1ccccc1C(=O)O)c1ccccc1OCCO,-0.597,0.49 (inactive),-0.122,-0.0174,0.531,-0.381,1.67,0.448,0.538,0.0185
COc1cccc(C)c1NC(=O)O[C@H]1[C@H](OC(=O)Nc2ccc3c(c2)OCO3)[C@H](OC(=O)Nc2ccc3c(c2)OCO3)[C@@H](OC)O[C@@H]1CO,0.428,0.645 (inactive),0.473,-0.101,0.3,1.43,0.405,1.3,0.0955,1.17
CO[C@H]1O[C@H](CO)[C@@H](OC(=O)Nc2ccccc2)[C@@H]2OC(=O)[C@@H](Cc3ccccc3)C/C=C/C[C@H](Cc3ccccc3)C(=O)O[C@@H]12,0.0558,0.547 (inactive),0.106,-0.0486,0.315,0.923,0.79,0.296,-0.0529,-0.216
Cc1ccc(S(=O)(=O)N2[C@@H](c3ccccc3)C(C(=O)O)=C[C@H]2C(C)(C)C)cc1,1,0.882 (inactive),0.178,0.0458,0.756,2.82,0.827,1.3,-0.301,1.17
O=C1O[C@H](c2ccccc2)[C@H](c2ccccc2)N2[C@H]1[C@@H](C(=O)N1CCCCCCC1)[C@]1(C(=O)Nc3ccc(C#CCCO)cc31)[C@H]2c1ccc(O)cc1,0.777,9.39 (active),2.27,1.18,0.91,4.64,1.53,1.35,1.68,1.17
C=C(CCCC)C(=O)CC[C@@H](OC(C)=O)c1ccc(OCCO)cc1,-0.267,3.19 (inactive),0.15,-0.117,0.628,0.143,1.21,-0.135,0.523,0.397
C=C(CCCC)/C(=C/C[C@@H](OC(C)=O)c1ccc(OCCO)cc1)c1cc(C(=O)OC)ccc1OC,-0.526,0.0578 (inactive),-0.0377,-0.092,0.721,1.55,0.155,1.2,-0.362,0.787
COCCOC(=O)N1C(=O)[C@@]2(c3cc(C#CCC(C(=O)OC)C(=O)OC)ccc31)[C@H](C(=O)N1CCc3cc(OC)c(OC)cc3C1)[C@H]1C(=O)O[C@H](c3ccccc3)[C@H](c3ccccc3)N1[C@@H]2c1ccccc1OCCO,0.329,-0.331 (inactive),0.182,-0.106,0.401,0.977,0.75,1.3,0.854,1.14
CC(C)C[C@@H]1NC(=O)[C@@H]2C[C@H](C(=O)NCCCCCNC(=O)CS)[C@H](c3ccc(O)cc3)N2C1=O,-0.0368,-0.442 (inactive),-0.101,-0.104,0.36,2.1,-0.646,0.92,0.652,0.374
CC(C)Cc1ccc(CN2CC[C@@H](NC(=O)c3ccccc3)C2)cc1,0.767,0.196 (inactive),-0.129,-0.109,-0.0412,-0.0414,-0.0172,-0.252,0.345,-0.52
C=CCNC(=O)[C@H]1[C@@H]2C(=O)O[C@@H](c3ccccc3)[C@@H](c3ccccc3)N2[C@@H](c2ccc(OCCO)cc2)[C@]12C(=O)N(C(=O)OCCOC)c1ccc(C#CCC(C(=O)OC)C(=O)OC)cc12,0.738,0.245 (inactive),0.327,0.0654,0.702,2.67,1.44,1.16,0.6,1.12
CN1C(=O)C2CC=C(C3=CCO[C@@H]3[C@H]3CCCN3S(=O)(=O)c3ccccc3[N+](=O)[O-])CC2C1=O (stereo not given in full),0.811,0.0129 (inactive),-0.0647,-0.106,-0.0199,0.205,-0.065,-0.7,-0.537,-0.65
COC(=O)C(CC#Cc1ccc2c(c1)[C@]1(C(=O)N2)[C@H](C(=O)N2CCN(c3ncccn3)CC2)[C@H]2C(=O)O[C@H](c3ccccc3)[C@H](c3ccccc3)N2[C@@H]1c1ccc(O)cc1)C(=O)OC,-0.542,0.939 (inactive),0.972,0.279,0.636,2.38,0.97,1.28,1.08,1.21
[N-]=[N+]=NCc1ccccc1[C@H]1OC(c2ccc(OCCCO)cc2)=N[C@@]1(Cc1ccccc1N=[N+]=[N-])C(N)=O,0.884,0.385 (inactive),0.339,-0.229,0.743,2.72,-0.182,1.27,-0.0265,1.08
